Bioassay records deposited in PubChem by National Center for Advancing Translational Sciences (NCATS).
A selection: hits, their analogues and other compounds. The true share with any hit is near 0.9%.
A488 autofl: A488 region autofluorescence; max dye equivalency, M; compound autofluorescence, A488 spectral region, dye equivalency; Compound Type: qHTS ECL - MLSMR; AID 591; hit rate 0.1% among 59,000
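Read-out: relative fluorescence at 480/540 nm, expressed as Alexa 488 dye-equivalent concentration from a six-point A488 standard included per plate. Conditions: 100 mM Tris, pH 8.0; 15 min incubation, room temperature.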
Fluorescein fluor: compound autofluorescence in fluorescein spectral region. Compound autofluorescence, 480/540 nm, fluorescein-equivalent; stronger effect = higher value. max fluorescein-equivalent concentration, M. hit rate 0.91% among 59,000; in the data active means max fluorescein-equivalent concentration above about 10 nM; inconclusive means between about 1.1 nM and that limit
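Compounds (23 nL) in 100 mM Tris pH 8.0, 15 min at room temperature, then fluorescence read at 480 nm excitation/540 nm emission. Signal converted to fluorescein-equivalent concentration from an on-plate fluorescein standard curve.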
A647 fluor: compound fluoresces in the A647 spectral region. Compound fluorescence, A647 channel (570/671 nm), Tris buffer. max dye-equivalent concentration, M. 59,000 tested, under 10 active. AID 592;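 further: values scaled relative to a standard on each plate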
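Spectral profiling of library compounds in pH 8.0 Tris: 15 min room-temperature incubation, single ex/em pair (570/671 nm), response normalized to Alexa 647 equivalents.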
Resorufin fluor: compound fluoresces in the resorufin spectral region; Compound fluorescence, resorufin region 547/598 nm, buffer; stronger effect = higher value; hit rate 0.04% among 59,000; AID 588; max dye-equivalent concentration, M
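Compounds in 100 mM Tris buffer, pH 8.0, incubated 15 min at room temperature, then read with 547 nm excitation and 598 nm emission filters. Fluorescence was converted to dye-equivalent concentration using an on-plate six-point resorufin standard curve.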
Rhodamine autofl: compound autofluorescence in rhodamine spectral region. Rhodamine-region fluorescence, 547/598 nm, Tris buffer; stronger effect = higher value. hit rate 0.05% among 59,000. max dye-equivalent concentration, M; in the data active means max dye-equivalent concentration above about 11 nM; inconclusive means between about 1.1 nM and that limit
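Read-out is relative fluorescence at 547 nm excitation and 598 nm emission, expressed as dye-equivalent concentration using rhodamine standards on every plate. Each compound was profiled across a concentration series after 15 min in 100 mM Tris, pH 8.0.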
TexasRed autofl: compound fluoresces in the Texas Red spectral region; Compound fluorescence, Texas Red channel, 547/618 nm; stronger effect = higher value; max dye-equivalent concentration, M; hit rate 0.06% among 59,000; AID 587; in the data active means max dye-equivalent concentration above about 10 nM; inconclusive means between about 1.1 nM and that limit
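Dye-equivalent concentrations come from scaling compound signal (ex 547, em 618 nm) to six Texas Red standard concentrations run on every plate, after 15 min room-temperature incubation in pH 8.0 Tris (100 mM).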
* marks the source's active call; other numbers are inactive results; i = inactive; ? = inconclusive. Unless noted, how the calls were made is not given here.

SMILES	A488 autofl	Fluorescein fluor	A647 fluor	Resorufin fluor	Rhodamine autofl	TexasRed autofl
CCCCOC(=O)C(C#N)c1nc2ccccc2nc1N1CCOCC1 (centres undefined)	?	2.9e-08M*	5.9e-09	i	i	i
CCOC(=O)c1ccc(N2C(=O)C3C(C2=O)C(C(=O)c2ccc(Cl)cc2)N2CCCC32)cc1 (centres undefined)	?	5.6e-08M*	5.7e-09	i	i	i
CC(=O)N1C(=O)N(C(C)=O)C2C1N(C(C)=O)C(=O)N2C(C)=O (centres undefined)	i	i	1e-09	i	i	i
Cc1cnc(CNc2nc(-c3cccc(NS(C)(=O)=O)c3)nc3ccccc23)cn1	i	i	1e-09	i	i	i
Cc1cccc(OCC(=O)NCC(=O)n2nc(C)cc2C)c1	i	1.2e-08M*	7.9e-08	i	i	i
CCCCNC(=O)c1cc2c(=O)n3cccc(C)c3nc2n(Cc2ccncc2)c1=N	i	1.6e-08M*	3.2e-09	i	i	?
Cc1cc(-c2ccco2)c(C#N)c2nc3ccccc3n12	?	1.6e-07M*	1e-09	i	i	i
N#Cc1ccc(NC(=O)c2cc3cc4c5c(c3oc2=N)CCCN5CCC4)cc1	1.2e-08M*	2.3e-07M*	3.9e-08	i	i	i
COc1ccccc1-c1nccc(Nc2ccc(F)cc2)n1	i	?	4.1e-08	i	i	i
Cc1ccc(-n2c3c(cc(C(=O)NC4CCSC4=O)c2=O)C(=O)CCC3)cc1 (centres undefined)	i	1.1e-08M*	1.7e-09	i	i	i
COc1ccc2c(c1)c1c(C)c3cnccc3c(C)c1n2CCCN	i	i	1e-09	i	i	i
Cc1nnc(SCc2ccccc2)n1N	i	i	2.9e-08	i	i	i
CCC1C2CN(C(C)=O)CC=C2C(C#N)=C(N)C1(C#N)C#N (centres undefined)	i	?	1.2e-08	i	i	i
CC(=O)Oc1ccc(/C=C\C(=O)C[C@@H]2O[C@@H](Oc3cc(OC(C)=O)c4c(c3)O[C@@H](c3ccc(OC(C)=O)cc3)CC4=O)[C@H](OC(C)=O)[C@H](OC(C)=O)[C@@H]2OC(C)=O)cc1	i	1.3e-08M*	5.2e-09	i	i	i
CN1CC=C2C(C#N)=C(N)C(C#N)(C#N)C(Cc3ccccc3)C2C1 (centres undefined)	?	3.7e-08M*	2e-09	i	i	?
CC(=O)Nc1c2c3c(cccc3n(C)c1=O)C(=O)c1ccccc1-2	?	1.7e-08M*	1e-09	i	i	i
Clc1ccc([C@@H](c2ccccc2Cl)C(Cl)Cl)cc1	i	i	8.6e-09	i	i	?
CCN1C(=O)c2cccc3c(S(=O)(=O)Nc4ncccc4C)ccc1c23	i	?	2.5e-08	i	i	i
N=C(N)c1ccc(-c2ccc(-c3ccc(C(=N)N)cc3)o2)cc1	i	i	2e-08	i	i	i
COC(=O)/C=c1/sc2n(c1=O)CCN=2	i	i	1.8e-08	i	i	i
C=CCNC(=O)C(C#N)c1nc2ccccc2nc1N1CCN(Cc2ccccc2)CC1 (centres undefined)	?	5.6e-08M*	1e-09	i	i	i
Cc1nnc2sc(-c3ccc(NC(=O)c4cccnc4)cc3)nn12	i	?	4.9e-08	i	i	?
